About 2,000 (36%) of roughly 5,500 compounds were called active. About 18% were inconclusive and are not listed. Cut-off read from the data, not from the text of the source: active = normalized growth mostly below about 0.91 (no sharp cut-off); inconclusive = no clear call, values can overlap the other calls; inactive = mostly above about 0.92. This is one part of the list.
Assay: chemical genetic growth profiling, strain panel (AID 1159580);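 note: tested at 20 µM; growth read once vehicle control cultures reached saturation at 30 °C; 1 = growth at the plate median or of vehicle wells; lower values mean less growth of the strain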
Conditions: S. cerevisiae deletion strains, growth OD

Measured: normalized growth

CC1(C)C=CC(=O)[C@@]2(C)C1CC(=O)[C@]1(C)C2CC[C@@]2(C)[C@H](c3ccoc3)OC(=O)C3OC321 (stereo partly drawn)
active: locus YDR137W, strain rgp1, active compounds read low 0.843 | locus YLR371W, strain rom2, active compounds read low 0.901
inactive: locus YAL021C, strain ccr4, active compounds read low 0.977 | locus YAL026C, strain drs2, active compounds read low 1 | locus YAL030W, strain snc1, active compounds read low 0.995 | locus YBL061C, strain skt5, active compounds read low 0.998 | locus YBR009C, strain hhf1, active compounds read low 0.984 | locus YBR021W, strain FUR4, active compounds read low 1 | locus YBR023C, strain chs3, active compounds read low 0.983 | locus YBR171W, strain sec66, active compounds read low 1.01 | locus YBR229C, strain ROT2, active compounds read low 0.944 | locus YBR231C, strain swc5, active compounds read low 1 | locus YBR279W, strain paf1, active compounds read low 0.988 | locus YCL011C, strain gbp2, active compounds read low 0.996 | locus YCL016C, strain dcc1, active compounds read low 0.99 | locus YCL029C, strain bik1, active compounds read low 0.96 | locus YCL061C, strain MRC1, active compounds read low 1.01 | locus YCL069W, strain vba3, active compounds read low 0.995 | locus YCR088W, strain abp1, active compounds read low 1 | locus YDL005C, strain med2, active compounds read low 0.996 | locus YDL035C, strain GPR1, active compounds read low 0.945 | locus YDL040C, strain nat1, active compounds read low 0.996 | locus YDL074C, strain BRE1, active compounds read low 0.926 | locus YDL101C, strain DUN1, active compounds read low 0.967 | locus YDL185W, strain tfp1, active compounds read low 0.966 | locus YDL192W, strain arf1, active compounds read low 0.94 | locus YDR001C, strain nth1, active compounds read low 0.992 | locus YDR069C, strain doa4, active compounds read low 0.976 | locus YDR101C, strain arx1, active compounds read low 0.93 | locus YDR159W, strain sac3, active compounds read low 0.954 | locus YDR162C, strain NBP2, active compounds read low 0.953 | locus YDR195W, strain ref2 1.03 | locus YDR297W, strain sur2, active compounds read low 0.983 | locus YDR318W, strain mcm21, active compounds read low 0.969 | locus YDR334W, strain swr1, active compounds read low 1 | locus YDR335W, strain msn5, active compounds read low 1 | locus YDR388W, active compounds read low 0.982 | locus YDR392W, strain spt3, active compounds read low 0.982 | locus YDR502C, strain sam2, active compounds read low 0.983 | locus YEL003W, strain gim4, active compounds read low 0.994 | locus YEL037C, strain rad23, active compounds read low 1 | locus YEL061C, strain CIN8 (second series), active compounds read low 0.997 | locus YEL061C, strain CIN8, active compounds read low 0.971 | locus YER015W, strain faa2, active compounds read low 0.982 | locus YER016W, strain bim1, active compounds read low 0.985 | locus YER110C, active compounds read low 0.959 | locus YER111C, strain swi4, active compounds read low 1 | locus YER155C, strain BEM2 (second series), active compounds read low 1.01 | locus YER155C, strain BEM2, active compounds read low 0.998 | locus YER167W, strain BCK2, active compounds read low 0.959 | locus YFR010W, strain ubp6, active compounds read low 1.01 | locus YGL078C, strain dbp3, active compounds read low 1.02 | locus YGL086W, strain mad1, active compounds read low 0.979 | locus YGL167C, strain pmr1, active compounds read low 0.991 | locus YGL173C, strain kem1, active compounds read low 0.994 | locus YGL227W, strain vid30, active compounds read low 0.994 | locus YGL240W, strain doc1, active compounds read low 0.99 | locus YGL248W, strain PDE1, active compounds read low 0.974 | locus YGL253W, strain hxk2, active compounds read low 0.994 | locus YGR078C, strain PAC10, active compounds read low 0.981 | locus YGR135W, strain pre9, active compounds read low 1.03 | locus YGR252W, strain gcn5, active compounds read low 0.966 | locus YHR013C, strain ard1, active compounds read low 0.968 | locus YHR027C, strain rpn1, active compounds read low 0.979 | locus YHR030C, strain SLT2, active compounds read low 0.98 | locus YHR079C, strain IRE1 (second series), active compounds read low 0.975 | locus YHR094C, strain hxt1, active compounds read low 0.967 | locus YHR129C, strain ARP1, active compounds read low 0.98 | locus YHR142W, strain chs7, active compounds read low 0.999 | locus YHR200W, strain rpn10, active compounds read low 0.986 | locus YIL066C, strain RNR3, active compounds read low 0.904 | locus YIL073C, strain SPO22, active compounds read low 1.01 | locus YIL125W, strain kgd1, active compounds read low 0.968 | locus YIR030C, strain dcg1, active compounds read low 0.969 | locus YJL092W, strain hpr5, active compounds read low 0.999 | locus YJL095W, strain BCK1 (second series), active compounds read low 0.985 | locus YJL095W, strain BCK1, active compounds read low 0.981 | locus YJL115W, strain asf1, active compounds read low 0.994 | locus YJL129C, strain trk1, active compounds read low 0.976 | locus YJL134W, strain LCB3, active compounds read low 0.975 | locus YJL154C, strain vps35, active compounds read low 0.996 | locus YJL164C, strain tpk1, active compounds read low 0.991 | locus YJL166W, strain qcr8, active compounds read low 0.992 | locus YJL168C, strain set2, active compounds read low 0.98 | locus YJL187C, strain SWE1 (second series), active compounds read low 0.977 | locus YJL187C, strain SWE1, active compounds read low 0.997 | locus YJR043C, strain POL32, active compounds read low 0.981 | locus YKL009W, strain mrt4, active compounds read low 1.02 | locus YKL068W, active compounds read low 0.993 | locus YKL085W, strain MDH1 (second series), active compounds read low 1 | locus YKL085W, strain MDH1, active compounds read low 1 | locus YKL160W, strain elf1, active compounds read low 0.987 | locus YKL190W, strain CNB1, active compounds read low 0.975 | locus YKR001C, strain vps1, active compounds read low 0.996 | locus YKR026C, strain gcn3, active compounds read low 0.989 | locus YKR091W, strain srl3, active compounds read low 0.994 | locus YLL001W, strain dnm1, active compounds read low 1.01 | locus YLL026W, active compounds read low 0.984 | locus YLL041C, strain sdh2, active compounds read low 1 | locus YLR027C, strain aat2, active compounds read low 0.984 | locus YLR039C, strain RIC1, active compounds read low 0.863 | locus YLR058C, strain SHM2, active compounds read low 0.949 | locus YLR102C, strain apc9, active compounds read low 0.972 | locus YLR221C, strain rsa3, active compounds read low 1 | locus YLR258W, strain gsy2, active compounds read low 0.988 | locus YLR262C, strain YPT6 (second series), active compounds read low 0.905 | locus YLR262C, strain YPT6, active compounds read low 0.857 | locus YLR268W, strain sec22, active compounds read low 0.911 | locus YLR320W, strain mms22, active compounds read low 0.988 | locus YLR342W, strain FKS1 (second series), active compounds read low 0.915 | locus YLR342W, strain FKS1, active compounds read low 1.01 | locus YLR357W, strain rsc2, active compounds read low 1.01 | locus YLR370C, strain arc18, active compounds read low 0.992 | locus YLR384C, strain iki3, active compounds read low 1 | locus YLR418C, strain cdc73, active compounds read low 0.952 | locus YML016C, strain PPZ1, active compounds read low 0.951 | locus YML032C, strain rad52, active compounds read low 0.936 | locus YML120C, strain ndi1, active compounds read low 0.99 | locus YML124C, strain tub3, active compounds read low 0.973 | locus YMR058W, strain fet3, active compounds read low 1.01 | locus YMR078C, strain ctf18, active compounds read low 0.974 | locus YMR125W, strain sto1, active compounds read low 0.995 | locus YMR129W, active compounds read low 0.99 | locus YMR205C, strain PFK2, active compounds read low 1.01 | locus YMR223W, strain ubp8, active compounds read low 0.984 | locus YMR231W, strain pep5, active compounds read low 1.01 | locus YMR263W, strain SAP30, active compounds read low 0.975 | locus YMR307W, strain GAS1, active compounds read low 0.865 | locus YNL067W, strain RPL9B, active compounds read low 1.02 | locus YNL071W, strain lat1, active compounds read low 0.999 | locus YNL153C, strain GIM3, active compounds read low 0.981 | locus YNL209W, strain ssb2, active compounds read low 0.984 | locus YNL233W, strain BNI4, active compounds read low 0.984 | locus YNL248C, strain rpa49, active compounds read low 0.983 | locus YNL250W, strain rad50, active compounds read low 1 | locus YNL271C, strain bni1, active compounds read low 0.963 | locus YNL298W, strain CLA4, active compounds read low 0.97 | locus YNL307C, strain MCK1, active compounds read low 0.961 | locus YNL322C, strain KRE1 (second series), active compounds read low 0.989 | locus YNR049C, strain mso1, active compounds read low 1 | locus YNR052C, strain pop2, active compounds read low 0.977 | locus YOL006C, strain TOP1, active compounds read low 0.813 | locus YOL012C, strain htz1 1.08 | locus YOL147C, strain pex11, active compounds read low 0.971 | locus YOR001W, strain rrp6, active compounds read low 1 | locus YOR061W, strain CKA2, active compounds read low 0.924 | locus YOR069W, strain VPS5, active compounds read low 0.981 | locus YOR070C, strain gyp1, active compounds read low 1 | locus YOR080W, strain dia2, active compounds read low 1 | locus YOR083W, strain WHI5, active compounds read low 0.999 | locus YOR106W, strain vam3, active compounds read low 1 | locus YOR136W, strain idh2, active compounds read low 0.981 | locus YOR144C, strain elg1, active compounds read low 0.973 | locus YOR184W, strain ser1, active compounds read low 0.922 | locus YOR265W, strain rbl2, active compounds read low 1 | locus YOR270C, strain vph1, active compounds read low 0.833 | locus YOR290C, strain snf2, active compounds read low 0.974 | locus YOR316C, strain cot1, active compounds read low 0.965 | locus YPL051W, strain arl3, active compounds read low 0.987 | locus YPL055C, strain LGE1, active compounds read low 0.884 | locus YPL078C, strain atp4, active compounds read low 1 | locus YPL106C, strain sse1, active compounds read low 1 | locus YPL240C, strain hsp82, active compounds read low 0.999 | locus YPR119W, strain clb2, active compounds read low 0.985 | locus YPR141C, strain kar3, active compounds read low 0.972 | locus YPR163C, strain tif3, active compounds read low 0.956 | locus YPR167C, strain met16, active compounds read low 0.986 | strain wtn01, active compounds read low 0.936

From PubChem BioAssay AID1159580 (chemical genetic matrix, 2015)
